Measurements from PubChem BioAssay AID1159580 (chemical genetic matrix, 2015).
The whole screen tested about 5,500 compounds, of which about 2,000 (36%) were called active. Inconclusive results (about 18%) are left out. Rule as the data show it: active = normalized growth mostly below about 0.91 (no sharp cut-off); inconclusive = no clear call, values can overlap the other calls; inactive = mostly above about 0.92. This is one part of the list.

Test: chemical genetic growth profiling, strain panel (AID 1159580);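 also: tested at 20 µM; growth read once vehicle control cultures reached saturation at 30 °C; 1 = growth at the plate median or of vehicle wells; lower values mean less growth of the strain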
Details: S. cerevisiae deletion strains, growth OD

Measured: normalized growth

COc1cc2c(cc1-c1coc3c4c(c(OC)cc3c1=O)OC(C)(C)C=C4)OCO2
active: locus YDR137W, strain rgp1, active compounds read low 0.654 | locus YDR195W, strain ref2 1.18 [resistant] | locus YDR392W, strain spt3, active compounds read low 0.295 | locus YLR262C, strain YPT6 (second series), active compounds read low 0.681 | locus YLR418C, strain cdc73, active compounds read low 0.798 | locus YNL071W, strain lat1, active compounds read low 0.799 | locus YNL233W, strain BNI4, active compounds read low 0.868 | locus YPL051W, strain arl3, active compounds read low 0.895
inactive: locus YAL013W, strain DEP1, active compounds read low 0.934 | locus YAL021C, strain ccr4, active compounds read low 0.993 | locus YAL026C, strain drs2, active compounds read low 1.03 | locus YAL030W, strain snc1, active compounds read low 1.03 | locus YBL061C, strain skt5, active compounds read low 1.02 | locus YBR009C, strain hhf1, active compounds read low 0.95 | locus YBR021W, strain FUR4, active compounds read low 1.05 | locus YBR023C, strain chs3, active compounds read low 0.971 | locus YBR171W, strain sec66, active compounds read low 1.03 | locus YBR229C, strain ROT2, active compounds read low 0.994 | locus YBR231C, strain swc5, active compounds read low 1.04 | locus YBR279W, strain paf1, active compounds read low 0.985 | locus YCL011C, strain gbp2, active compounds read low 1 | locus YCL016C, strain dcc1, active compounds read low 0.982 | locus YCL029C, strain bik1, active compounds read low 0.985 | locus YCL061C, strain MRC1, active compounds read low 1.01 | locus YCL069W, strain vba3, active compounds read low 1.05 | locus YCR088W, strain abp1, active compounds read low 1.05 | locus YDL005C, strain med2, active compounds read low 1.04 | locus YDL035C, strain GPR1, active compounds read low 0.998 | locus YDL040C, strain nat1, active compounds read low 1.02 | locus YDL074C, strain BRE1, active compounds read low 0.902 | locus YDL101C, strain DUN1, active compounds read low 0.95 | locus YDL134C, strain PPH21, active compounds read low 0.907 | locus YDL185W, strain tfp1, active compounds read low 1.01 | locus YDL192W, strain arf1, active compounds read low 0.966 | locus YDR001C, strain nth1, active compounds read low 1.04 | locus YDR069C, strain doa4, active compounds read low 1.04 | locus YDR101C, strain arx1, active compounds read low 1 | locus YDR159W, strain sac3, active compounds read low 0.981 | locus YDR162C, strain NBP2, active compounds read low 0.884 | locus YDR297W, strain sur2, active compounds read low 1.02 | locus YDR318W, strain mcm21, active compounds read low 0.964 | locus YDR334W, strain swr1, active compounds read low 1.04 | locus YDR335W, strain msn5, active compounds read low 1.03 | locus YDR388W, active compounds read low 0.986 | locus YDR502C, strain sam2, active compounds read low 0.97 | locus YEL003W, strain gim4, active compounds read low 1.02 | locus YEL037C, strain rad23, active compounds read low 1.04 | locus YEL061C, strain CIN8 (second series), active compounds read low 1.04 | locus YER015W, strain faa2, active compounds read low 0.991 | locus YER016W, strain bim1, active compounds read low 1.03 | locus YER110C, active compounds read low 0.994 | locus YER111C, strain swi4, active compounds read low 0.994 | locus YER155C, strain BEM2 (second series), active compounds read low 0.926 | locus YER155C, strain BEM2, active compounds read low 0.988 | locus YER167W, strain BCK2, active compounds read low 1.01 | locus YFR010W, strain ubp6, active compounds read low 1.07 | locus YGL078C, strain dbp3, active compounds read low 0.983 | locus YGL086W, strain mad1, active compounds read low 0.959 | locus YGL167C, strain pmr1, active compounds read low 1.02 | locus YGL173C, strain kem1, active compounds read low 1 | locus YGL227W, strain vid30, active compounds read low 1.08 | locus YGL240W, strain doc1, active compounds read low 0.984 | locus YGL248W, strain PDE1, active compounds read low 0.929 | locus YGL253W, strain hxk2, active compounds read low 1.01 | locus YGR135W, strain pre9, active compounds read low 0.916 | locus YGR252W, strain gcn5, active compounds read low 0.863 | locus YHR013C, strain ard1, active compounds read low 0.991 | locus YHR027C, strain rpn1, active compounds read low 1.03 | locus YHR030C, strain SLT2, active compounds read low 0.968 | locus YHR079C, strain IRE1 (second series), active compounds read low 0.995 | locus YHR094C, strain hxt1, active compounds read low 1 | locus YHR129C, strain ARP1, active compounds read low 0.959 | locus YHR142W, strain chs7, active compounds read low 0.976 | locus YHR200W, strain rpn10, active compounds read low 0.957 | locus YIL066C, strain RNR3, active compounds read low 0.991 | locus YIL073C, strain SPO22, active compounds read low 0.919 | locus YIL125W, strain kgd1, active compounds read low 0.982 | locus YIR030C, strain dcg1, active compounds read low 1 | locus YJL092W, strain hpr5, active compounds read low 1.04 | locus YJL095W, strain BCK1 (second series), active compounds read low 0.974 | locus YJL095W, strain BCK1, active compounds read low 0.809 | locus YJL115W, strain asf1, active compounds read low 1.04 | locus YJL129C, strain trk1, active compounds read low 1.03 | locus YJL134W, strain LCB3, active compounds read low 1 | locus YJL154C, strain vps35, active compounds read low 1.04 | locus YJL164C, strain tpk1, active compounds read low 0.968 | locus YJL166W, strain qcr8, active compounds read low 0.933 | locus YJL168C, strain set2, active compounds read low 0.985 | locus YJL187C, strain SWE1 (second series), active compounds read low 0.938 | locus YKL009W, strain mrt4, active compounds read low 1.01 | locus YKL068W, active compounds read low 1 | locus YKL085W, strain MDH1 (second series), active compounds read low 1 | locus YKL085W, strain MDH1, active compounds read low 1 | locus YKL160W, strain elf1, active compounds read low 0.927 | locus YKR001C, strain vps1, active compounds read low 0.937 | locus YKR026C, strain gcn3, active compounds read low 1.06 | locus YKR091W, strain srl3, active compounds read low 1.02 | locus YLL001W, strain dnm1, active compounds read low 1.01 | locus YLL026W, active compounds read low 1.04 | locus YLL041C, strain sdh2, active compounds read low 1.03 | locus YLR027C, strain aat2, active compounds read low 0.992 | locus YLR039C, strain RIC1, active compounds read low 0.788 | locus YLR058C, strain SHM2, active compounds read low 0.984 | locus YLR102C, strain apc9, active compounds read low 0.997 | locus YLR221C, strain rsa3, active compounds read low 1.01 | locus YLR258W, strain gsy2, active compounds read low 0.978 | locus YLR268W, strain sec22, active compounds read low 0.998 | locus YLR320W, strain mms22, active compounds read low 0.912 | locus YLR342W, strain FKS1 (second series), active compounds read low 0.936 | locus YLR342W, strain FKS1, active compounds read low 0.968 | locus YLR357W, strain rsc2, active compounds read low 1.12 | locus YLR370C, strain arc18, active compounds read low 0.973 | locus YLR371W, strain rom2, active compounds read low 1.02 | locus YLR384C, strain iki3, active compounds read low 1.03 | locus YML016C, strain PPZ1, active compounds read low 0.987 | locus YML032C, strain rad52, active compounds read low 0.963 | locus YML120C, strain ndi1, active compounds read low 0.971 | locus YML124C, strain tub3, active compounds read low 1 | locus YMR058W, strain fet3, active compounds read low 1 | locus YMR078C, strain ctf18, active compounds read low 0.986 | locus YMR125W, strain sto1, active compounds read low 1.01 | locus YMR129W, active compounds read low 1.03 | locus YMR205C, strain PFK2, active compounds read low 0.919 | locus YMR223W, strain ubp8, active compounds read low 0.928 | locus YMR231W, strain pep5, active compounds read low 1.01 | locus YMR307W, strain GAS1, active compounds read low 0.685 | locus YNL067W, strain RPL9B, active compounds read low 0.956 | locus YNL209W, strain ssb2, active compounds read low 1 | locus YNL248C, strain rpa49, active compounds read low 1.1 | locus YNL250W, strain rad50, active compounds read low 0.972 | locus YNL271C, strain bni1, active compounds read low 0.991 | locus YNL298W, strain CLA4, active compounds read low 0.953 | locus YNL307C, strain MCK1, active compounds read low 0.907 | locus YNL322C, strain KRE1 (second series), active compounds read low 1.04 | locus YNR049C, strain mso1, active compounds read low 1.03 | locus YNR052C, strain pop2, active compounds read low 0.944 | locus YOL006C, strain TOP1, active compounds read low 0.842 | locus YOL012C, strain htz1 0.696 | locus YOL147C, strain pex11, active compounds read low 0.996 | locus YOR001W, strain rrp6, active compounds read low 1.02 | locus YOR061W, strain CKA2, active compounds read low 1.02 | locus YOR069W, strain VPS5, active compounds read low 0.973 | locus YOR070C, strain gyp1, active compounds read low 0.992 | locus YOR080W, strain dia2, active compounds read low 1.04 | locus YOR083W, strain WHI5, active compounds read low 0.959 | locus YOR106W, strain vam3, active compounds read low 0.996 | locus YOR136W, strain idh2, active compounds read low 0.98 | locus YOR144C, strain elg1, active compounds read low 0.993 | locus YOR184W, strain ser1, active compounds read low 0.904 | locus YOR265W, strain rbl2, active compounds read low 1.01 | locus YOR270C, strain vph1, active compounds read low 0.871 | locus YOR290C, strain snf2, active compounds read low 0.948 | locus YOR316C, strain cot1, active compounds read low 0.985 | locus YPL078C, strain atp4, active compounds read low 0.95 | locus YPL106C, strain sse1, active compounds read low 1.05 | locus YPL240C, strain hsp82, active compounds read low 1.04 | locus YPR119W, strain clb2, active compounds read low 0.995 | locus YPR141C, strain kar3, active compounds read low 0.999 | locus YPR163C, strain tif3, active compounds read low 0.986 | locus YPR167C, strain met16, active compounds read low 0.972 | strain wtn01, active compounds read low 0.989
